# Measurements as given in publication PMC7862700, “An all-to-all approach to the identification of sequence-specific readers for epigenetic DNA modifications on cytosine”.
# What was measured:
# Experiment in all cases: DAPPL (digital affinity profiling via proximity ligation, sequencing); 10 mM Tris-HCl pH 7.5, 50 mM NaCl, 1 mM DTT, 4% glycerol, room temperature, 30 min; GST-TFs on glutathione beads, 16-mer random dsDNA library, 0.1% formaldehyde crosslink after washing; high values mean tight binding
# FLI1 = molecular target: T1, FLI1 (Homo sapiens, UniProt Q01543 1-452); details: protein: recombinant; tags: N-terminal GST; dsDNA, one strand shown
# T1 sequence: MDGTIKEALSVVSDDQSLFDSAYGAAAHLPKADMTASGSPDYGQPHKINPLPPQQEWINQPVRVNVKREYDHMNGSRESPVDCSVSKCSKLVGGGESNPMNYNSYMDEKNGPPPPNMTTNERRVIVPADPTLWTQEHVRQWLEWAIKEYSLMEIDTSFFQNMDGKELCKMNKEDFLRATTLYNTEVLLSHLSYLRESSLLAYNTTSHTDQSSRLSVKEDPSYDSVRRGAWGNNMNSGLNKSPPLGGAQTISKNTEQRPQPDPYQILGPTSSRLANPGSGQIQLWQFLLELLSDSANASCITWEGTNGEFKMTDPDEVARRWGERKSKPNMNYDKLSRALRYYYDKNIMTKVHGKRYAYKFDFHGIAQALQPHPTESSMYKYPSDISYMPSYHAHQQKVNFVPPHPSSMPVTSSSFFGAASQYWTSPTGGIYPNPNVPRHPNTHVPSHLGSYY
# How it was run: (§1)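 Human transcription factors fused to GST were expressed in yeast, captured on glutathione beads, given DNA barcodes and pooled with a GST-only negative control. Pools were incubated with 200 nmole of a 16-mer random double-stranded DNA library in Tris/NaCl/DTT/glycerol buffer at room temperature for 30 min. They were then washed, crosslinked with 0.1% formaldehyde, proximity-ligated (BsaI/T4 ligase, 1 h, 37 °C), PCR-amplified and sequenced on an Illumina NextSeq500. Binding signal is each 6-mer's read frequency for a factor divided by its frequency for the GST control.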
# ELK1 = molecular target: T2, ELK1 (Homo sapiens, UniProt P19419 1-428); details: protein: recombinant; tags: N-terminal GST; dsDNA, one strand shown
# T2 sequence: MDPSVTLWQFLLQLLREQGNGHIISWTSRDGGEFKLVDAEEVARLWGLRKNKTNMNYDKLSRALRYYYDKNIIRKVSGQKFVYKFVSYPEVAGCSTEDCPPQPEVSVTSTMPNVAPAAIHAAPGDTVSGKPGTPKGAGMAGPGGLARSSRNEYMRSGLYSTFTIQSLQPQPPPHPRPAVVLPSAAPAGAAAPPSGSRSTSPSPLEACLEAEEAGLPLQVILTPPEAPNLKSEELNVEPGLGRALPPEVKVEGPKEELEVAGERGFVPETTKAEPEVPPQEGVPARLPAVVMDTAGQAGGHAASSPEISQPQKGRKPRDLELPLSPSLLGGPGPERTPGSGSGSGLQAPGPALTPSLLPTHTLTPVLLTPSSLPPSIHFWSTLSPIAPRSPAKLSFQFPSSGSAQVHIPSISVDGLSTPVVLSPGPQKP
# How it was run: as §1
# GABPA = molecular target: T3, GABPA (Homo sapiens, UniProt Q06546 1-454); details: protein: recombinant; tags: N-terminal GST; dsDNA, one strand shown
# T3 sequence: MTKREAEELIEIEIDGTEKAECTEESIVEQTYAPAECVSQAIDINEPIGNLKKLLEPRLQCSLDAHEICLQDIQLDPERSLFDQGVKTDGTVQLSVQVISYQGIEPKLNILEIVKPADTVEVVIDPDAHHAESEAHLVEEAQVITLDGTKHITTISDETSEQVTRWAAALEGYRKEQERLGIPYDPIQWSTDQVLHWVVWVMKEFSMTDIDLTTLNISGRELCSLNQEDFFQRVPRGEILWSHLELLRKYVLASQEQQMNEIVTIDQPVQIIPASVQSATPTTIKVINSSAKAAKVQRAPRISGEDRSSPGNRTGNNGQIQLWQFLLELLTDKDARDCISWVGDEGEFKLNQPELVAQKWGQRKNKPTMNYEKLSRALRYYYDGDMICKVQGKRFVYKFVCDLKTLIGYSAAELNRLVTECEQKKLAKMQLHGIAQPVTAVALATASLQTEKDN
# How it was run: as §1
# ERG = molecular target: T4, ERG (Homo sapiens, UniProt P11308 1-479); details: protein: recombinant; tags: N-terminal GST; dsDNA, one strand shown
# T4 sequence: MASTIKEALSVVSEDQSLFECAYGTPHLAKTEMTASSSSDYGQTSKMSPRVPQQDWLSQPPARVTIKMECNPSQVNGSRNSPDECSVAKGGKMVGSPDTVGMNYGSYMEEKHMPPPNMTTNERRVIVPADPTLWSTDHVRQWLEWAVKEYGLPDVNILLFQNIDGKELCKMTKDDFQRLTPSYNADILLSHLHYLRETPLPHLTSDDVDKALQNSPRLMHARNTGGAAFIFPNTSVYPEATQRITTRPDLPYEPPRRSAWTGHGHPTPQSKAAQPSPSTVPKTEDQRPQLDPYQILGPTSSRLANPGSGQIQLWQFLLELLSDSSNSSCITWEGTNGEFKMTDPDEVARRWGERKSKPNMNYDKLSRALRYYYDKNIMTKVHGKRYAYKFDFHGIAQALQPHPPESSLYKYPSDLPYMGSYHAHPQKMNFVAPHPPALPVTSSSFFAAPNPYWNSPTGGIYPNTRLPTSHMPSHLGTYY
# How it was run: as §1
# ELF1 = ELF1 (Homo sapiens, UniProt P32519 1-619); details: protein: recombinant; tags: N-terminal GST; dsDNA, one strand shown
# How it was run: as §1
# EHF = molecular target: T5, EHF (Homo sapiens, UniProt Q9NZC4 1-300); details: protein: recombinant; tags: N-terminal GST; dsDNA, one strand shown
# T5 sequence: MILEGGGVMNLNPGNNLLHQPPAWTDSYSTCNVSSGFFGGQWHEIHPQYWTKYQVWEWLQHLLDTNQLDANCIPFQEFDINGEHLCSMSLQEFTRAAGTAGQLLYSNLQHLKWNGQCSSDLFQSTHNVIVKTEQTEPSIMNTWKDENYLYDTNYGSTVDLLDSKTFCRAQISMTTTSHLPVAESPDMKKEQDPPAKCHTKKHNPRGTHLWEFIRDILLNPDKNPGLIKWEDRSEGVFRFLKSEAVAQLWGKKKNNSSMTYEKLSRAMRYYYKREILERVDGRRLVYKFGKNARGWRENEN
# How it was run: as §1
# SPI1 = SPI1 (Homo sapiens, UniProt P17947 1-270); details: protein: recombinant; tags: N-terminal GST; dsDNA, one strand shown
# How it was run: as §1
# SPIB = SPIB (Homo sapiens, UniProt Q01892 1-262); details: protein: recombinant; tags: N-terminal GST; dsDNA, one strand shown
# How it was run: as §1
# ELK3 = molecular target: T6, ELK3 (Homo sapiens, UniProt P41970 1-407); details: protein: recombinant; tags: N-terminal GST; dsDNA, one strand shown
# T6 sequence: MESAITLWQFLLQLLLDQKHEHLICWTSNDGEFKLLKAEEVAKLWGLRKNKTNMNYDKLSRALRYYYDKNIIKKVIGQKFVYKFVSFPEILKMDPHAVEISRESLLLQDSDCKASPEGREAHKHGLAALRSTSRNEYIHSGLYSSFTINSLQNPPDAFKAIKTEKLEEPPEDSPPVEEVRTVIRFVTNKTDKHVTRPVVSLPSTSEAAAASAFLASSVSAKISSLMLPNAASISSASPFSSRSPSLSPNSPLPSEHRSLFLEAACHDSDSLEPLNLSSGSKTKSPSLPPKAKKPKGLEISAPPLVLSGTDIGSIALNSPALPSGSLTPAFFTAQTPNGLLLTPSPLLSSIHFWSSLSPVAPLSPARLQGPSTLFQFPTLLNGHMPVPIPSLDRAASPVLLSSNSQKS
# How it was run: as §1
# FEV = molecular target: T7, FEV (Homo sapiens, UniProt Q99581 1-238); details: protein: recombinant; tags: N-terminal GST; dsDNA, one strand shown
# T7 sequence: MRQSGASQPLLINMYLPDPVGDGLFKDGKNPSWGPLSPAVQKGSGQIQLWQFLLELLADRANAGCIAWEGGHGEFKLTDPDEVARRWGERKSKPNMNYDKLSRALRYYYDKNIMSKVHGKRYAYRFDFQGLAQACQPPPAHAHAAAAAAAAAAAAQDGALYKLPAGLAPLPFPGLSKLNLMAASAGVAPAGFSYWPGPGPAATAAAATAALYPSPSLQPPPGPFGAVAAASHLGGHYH
# How it was run: as §1
# ETV5 = ETV5 (Homo sapiens, UniProt P41161 1-510); details: protein: recombinant; tags: N-terminal GST; dsDNA, one strand shown
# How it was run: as §1
# HSF1 = HSF1 (Homo sapiens, UniProt Q00613 1-529); details: protein: recombinant; tags: N-terminal GST; chain copies: 3; dsDNA, one strand shown
# How it was run: as §1
# SPIC = molecular target: T8, SPIC (Homo sapiens, UniProt Q8N5J4 1-248); details: protein: recombinant; tags: N-terminal GST; dsDNA, one strand shown
# T8 sequence: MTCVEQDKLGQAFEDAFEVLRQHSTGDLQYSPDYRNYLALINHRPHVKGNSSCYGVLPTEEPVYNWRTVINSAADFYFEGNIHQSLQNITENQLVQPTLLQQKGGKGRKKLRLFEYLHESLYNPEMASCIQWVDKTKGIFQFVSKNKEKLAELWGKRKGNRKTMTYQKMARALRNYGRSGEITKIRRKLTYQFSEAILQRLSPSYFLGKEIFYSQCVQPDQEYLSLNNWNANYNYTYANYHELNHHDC
# How it was run: as §1
# ELF4 = ELF4 (Homo sapiens, UniProt Q99607 1-663); details: protein: recombinant; tags: N-terminal GST; dsDNA, one strand shown
# How it was run: as §1
# ELK4 = molecular target: T9, ELK4 (Homo sapiens, UniProt P28324-2 1-405); details: protein: recombinant; tags: N-terminal GST; dsDNA, one strand shown
# T9 sequence: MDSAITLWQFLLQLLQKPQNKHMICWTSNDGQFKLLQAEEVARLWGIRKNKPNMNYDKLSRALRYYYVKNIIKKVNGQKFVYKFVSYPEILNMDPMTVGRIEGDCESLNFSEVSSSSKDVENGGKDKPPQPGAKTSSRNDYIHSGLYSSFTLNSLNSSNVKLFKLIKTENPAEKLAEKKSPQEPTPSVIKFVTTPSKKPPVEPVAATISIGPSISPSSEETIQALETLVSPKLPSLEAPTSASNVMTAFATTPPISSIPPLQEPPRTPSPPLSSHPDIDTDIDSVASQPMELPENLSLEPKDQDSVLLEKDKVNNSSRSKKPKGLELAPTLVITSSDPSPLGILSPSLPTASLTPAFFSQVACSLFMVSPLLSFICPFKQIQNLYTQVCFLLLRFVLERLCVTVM
# How it was run: as §1
# ETV2 = molecular target: T10, ETV2 (Homo sapiens, UniProt O00321 1-342); details: protein: recombinant; tags: N-terminal GST; dsDNA, one strand shown
# T10 sequence: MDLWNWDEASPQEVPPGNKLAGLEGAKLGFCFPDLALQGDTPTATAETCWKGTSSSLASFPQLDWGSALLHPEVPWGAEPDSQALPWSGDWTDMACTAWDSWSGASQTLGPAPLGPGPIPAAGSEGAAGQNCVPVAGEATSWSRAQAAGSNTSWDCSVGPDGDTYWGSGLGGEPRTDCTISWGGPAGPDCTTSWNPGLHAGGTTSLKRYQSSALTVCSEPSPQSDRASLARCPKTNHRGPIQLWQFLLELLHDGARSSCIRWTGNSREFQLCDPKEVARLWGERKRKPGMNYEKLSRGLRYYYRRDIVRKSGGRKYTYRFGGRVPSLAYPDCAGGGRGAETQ
# How it was run: as §1
# ELF3 = molecular target: T11, ELF3 (Homo sapiens, UniProt P78545 1-371); details: protein: recombinant; tags: N-terminal GST; dsDNA, one strand shown
# T11 sequence: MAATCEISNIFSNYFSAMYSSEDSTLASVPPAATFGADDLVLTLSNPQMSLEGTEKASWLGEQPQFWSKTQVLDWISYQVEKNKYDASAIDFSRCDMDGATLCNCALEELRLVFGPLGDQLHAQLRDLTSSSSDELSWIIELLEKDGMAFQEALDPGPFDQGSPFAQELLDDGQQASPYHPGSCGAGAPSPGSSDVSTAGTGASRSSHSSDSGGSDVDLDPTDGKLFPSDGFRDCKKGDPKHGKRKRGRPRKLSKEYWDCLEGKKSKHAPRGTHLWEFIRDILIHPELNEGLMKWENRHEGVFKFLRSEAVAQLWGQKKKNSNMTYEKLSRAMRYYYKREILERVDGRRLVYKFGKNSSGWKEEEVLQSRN
# How it was run: as §1
# CRX = CRX (Homo sapiens, UniProt O43186 1-299); details: protein: recombinant; tags: N-terminal GST; dsDNA, one strand shown
# How it was run: as §1
# ETV1 = ETV1 (Homo sapiens, UniProt P50549 1-477); details: protein: recombinant; tags: N-terminal GST; dsDNA, one strand shown
# How it was run: as §1
# Chain of SPIB (Q01892 whole entry): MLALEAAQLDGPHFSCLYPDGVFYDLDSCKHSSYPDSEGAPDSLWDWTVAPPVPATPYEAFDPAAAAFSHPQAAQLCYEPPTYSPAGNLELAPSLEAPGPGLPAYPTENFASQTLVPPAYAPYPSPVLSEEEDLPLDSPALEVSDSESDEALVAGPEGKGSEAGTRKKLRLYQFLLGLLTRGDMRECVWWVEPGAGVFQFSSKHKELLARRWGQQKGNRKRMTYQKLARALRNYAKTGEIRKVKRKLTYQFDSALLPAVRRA
# Chain of CRX (O43186 whole entry): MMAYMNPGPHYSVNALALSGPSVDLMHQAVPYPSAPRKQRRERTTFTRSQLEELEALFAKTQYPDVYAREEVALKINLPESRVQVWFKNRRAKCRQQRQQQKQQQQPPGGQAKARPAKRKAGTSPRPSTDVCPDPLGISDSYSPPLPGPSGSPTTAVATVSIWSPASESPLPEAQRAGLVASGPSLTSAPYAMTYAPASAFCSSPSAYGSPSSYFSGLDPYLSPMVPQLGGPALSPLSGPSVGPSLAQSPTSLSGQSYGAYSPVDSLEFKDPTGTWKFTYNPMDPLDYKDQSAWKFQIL
# Chain of ETV1 (P50549 whole entry): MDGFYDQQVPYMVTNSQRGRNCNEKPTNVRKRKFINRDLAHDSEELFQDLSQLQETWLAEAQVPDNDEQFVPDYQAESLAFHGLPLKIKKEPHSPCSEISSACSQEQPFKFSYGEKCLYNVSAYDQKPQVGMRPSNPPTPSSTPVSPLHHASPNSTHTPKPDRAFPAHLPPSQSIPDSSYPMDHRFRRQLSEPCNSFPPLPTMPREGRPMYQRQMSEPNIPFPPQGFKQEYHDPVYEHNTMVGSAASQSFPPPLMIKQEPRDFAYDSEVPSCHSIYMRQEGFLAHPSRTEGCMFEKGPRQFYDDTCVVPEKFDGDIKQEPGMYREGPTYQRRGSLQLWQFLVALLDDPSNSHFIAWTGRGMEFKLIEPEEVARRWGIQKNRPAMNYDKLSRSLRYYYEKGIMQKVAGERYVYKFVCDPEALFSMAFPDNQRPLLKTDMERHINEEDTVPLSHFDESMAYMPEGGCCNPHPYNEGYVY
# Chain of ELF4 (Q99607 whole entry): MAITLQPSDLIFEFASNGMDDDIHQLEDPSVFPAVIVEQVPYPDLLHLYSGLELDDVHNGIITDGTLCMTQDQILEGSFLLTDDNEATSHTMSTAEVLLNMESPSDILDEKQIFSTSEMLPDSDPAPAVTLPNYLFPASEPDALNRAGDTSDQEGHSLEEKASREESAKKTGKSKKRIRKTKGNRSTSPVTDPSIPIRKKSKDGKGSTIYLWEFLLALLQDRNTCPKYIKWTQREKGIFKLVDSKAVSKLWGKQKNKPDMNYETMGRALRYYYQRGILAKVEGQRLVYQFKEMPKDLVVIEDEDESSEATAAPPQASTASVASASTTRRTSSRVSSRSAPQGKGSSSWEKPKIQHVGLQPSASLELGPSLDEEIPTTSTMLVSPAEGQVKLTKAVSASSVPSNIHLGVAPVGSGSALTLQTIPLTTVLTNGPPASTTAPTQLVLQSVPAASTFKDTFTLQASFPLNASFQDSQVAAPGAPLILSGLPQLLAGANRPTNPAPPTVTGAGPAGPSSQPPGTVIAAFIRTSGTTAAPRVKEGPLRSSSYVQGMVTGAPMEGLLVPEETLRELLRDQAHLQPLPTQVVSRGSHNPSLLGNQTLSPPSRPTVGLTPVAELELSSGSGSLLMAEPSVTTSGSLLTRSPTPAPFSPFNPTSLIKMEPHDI
# Chain of ELF1 (P32519 whole entry): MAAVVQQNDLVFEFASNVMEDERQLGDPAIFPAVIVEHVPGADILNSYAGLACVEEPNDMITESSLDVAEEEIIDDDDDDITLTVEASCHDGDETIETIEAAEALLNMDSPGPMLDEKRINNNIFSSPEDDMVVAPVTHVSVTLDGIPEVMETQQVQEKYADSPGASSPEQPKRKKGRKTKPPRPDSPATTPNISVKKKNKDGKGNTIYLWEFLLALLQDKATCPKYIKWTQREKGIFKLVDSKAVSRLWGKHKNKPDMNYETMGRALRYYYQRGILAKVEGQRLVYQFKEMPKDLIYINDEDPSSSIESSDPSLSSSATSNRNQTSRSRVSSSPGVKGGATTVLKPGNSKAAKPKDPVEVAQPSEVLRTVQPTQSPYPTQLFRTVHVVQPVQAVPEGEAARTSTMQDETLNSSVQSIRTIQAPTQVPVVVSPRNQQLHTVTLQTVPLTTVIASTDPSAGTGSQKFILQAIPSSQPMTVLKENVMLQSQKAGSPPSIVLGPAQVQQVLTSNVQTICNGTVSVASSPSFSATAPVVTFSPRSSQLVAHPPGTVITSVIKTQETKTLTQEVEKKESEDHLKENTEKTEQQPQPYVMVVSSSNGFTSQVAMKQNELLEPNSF
# Chain of ETV5 (P41161 whole entry): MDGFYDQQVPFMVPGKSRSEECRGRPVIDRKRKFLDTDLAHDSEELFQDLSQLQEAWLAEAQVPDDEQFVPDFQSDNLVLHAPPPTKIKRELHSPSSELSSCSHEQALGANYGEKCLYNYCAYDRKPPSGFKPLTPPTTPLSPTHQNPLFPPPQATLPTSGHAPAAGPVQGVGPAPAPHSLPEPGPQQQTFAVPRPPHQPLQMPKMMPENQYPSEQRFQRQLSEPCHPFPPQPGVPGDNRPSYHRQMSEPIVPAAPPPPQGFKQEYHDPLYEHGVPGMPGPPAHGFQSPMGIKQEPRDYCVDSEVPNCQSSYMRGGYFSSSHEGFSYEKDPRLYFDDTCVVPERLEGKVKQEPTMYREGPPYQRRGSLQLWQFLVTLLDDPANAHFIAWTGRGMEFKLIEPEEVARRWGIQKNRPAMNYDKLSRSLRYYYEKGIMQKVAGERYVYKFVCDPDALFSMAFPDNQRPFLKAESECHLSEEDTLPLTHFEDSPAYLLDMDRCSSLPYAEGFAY
# Chain of HSF1 (Q00613 whole entry): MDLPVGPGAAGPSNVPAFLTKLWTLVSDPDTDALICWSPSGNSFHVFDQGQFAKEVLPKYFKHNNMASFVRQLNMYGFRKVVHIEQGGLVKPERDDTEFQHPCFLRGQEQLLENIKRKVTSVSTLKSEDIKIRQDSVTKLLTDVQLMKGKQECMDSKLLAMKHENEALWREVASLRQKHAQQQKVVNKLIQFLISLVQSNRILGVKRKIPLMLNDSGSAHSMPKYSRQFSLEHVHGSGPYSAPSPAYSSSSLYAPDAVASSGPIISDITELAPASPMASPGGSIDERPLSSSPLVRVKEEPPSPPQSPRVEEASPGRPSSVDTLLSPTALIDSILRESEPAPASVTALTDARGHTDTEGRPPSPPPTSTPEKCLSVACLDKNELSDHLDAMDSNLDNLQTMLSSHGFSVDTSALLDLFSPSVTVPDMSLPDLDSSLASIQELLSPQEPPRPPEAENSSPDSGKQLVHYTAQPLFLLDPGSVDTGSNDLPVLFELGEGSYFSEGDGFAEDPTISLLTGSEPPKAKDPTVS
sequence,measurement,setting,value
CTCAAG,binding signal,FLI1,"1.29 fold enrichment (6-mer frequency, TF over GST control)"
same,binding signal,ELK1,"1.17 fold enrichment (6-mer frequency, TF over GST control)"
same,binding signal,GABPA,"1.14 fold enrichment (6-mer frequency, TF over GST control)"
same,binding signal,ERG,"1.18 fold enrichment (6-mer frequency, TF over GST control)"
same,binding signal,ELF1,"1.18 fold enrichment (6-mer frequency, TF over GST control)"
same,binding signal,EHF,"1.21 fold enrichment (6-mer frequency, TF over GST control)"
same,binding signal,SPI1,"1.22 fold enrichment (6-mer frequency, TF over GST control)"
same,binding signal,SPIB,"1.2 fold enrichment (6-mer frequency, TF over GST control)"
same,binding signal,ELK3,"1.32 fold enrichment (6-mer frequency, TF over GST control)"
same,binding signal,FEV,"1.16 fold enrichment (6-mer frequency, TF over GST control)"
same,binding signal,ETV5,"1.14 fold enrichment (6-mer frequency, TF over GST control)"
same,binding signal,HSF1,"1.19 fold enrichment (6-mer frequency, TF over GST control)"
same,binding signal,SPIC,"1.1 fold enrichment (6-mer frequency, TF over GST control)"
same,binding signal,ELF4,"1.19 fold enrichment (6-mer frequency, TF over GST control)"
same,binding signal,ELK4,"1.09 fold enrichment (6-mer frequency, TF over GST control)"
same,binding signal,ETV2,"1.11 fold enrichment (6-mer frequency, TF over GST control)"
same,binding signal,ELF3,"1.22 fold enrichment (6-mer frequency, TF over GST control)"
same,binding signal,CRX,"1.2 fold enrichment (6-mer frequency, TF over GST control)"
same,binding signal,ETV1,"1.21 fold enrichment (6-mer frequency, TF over GST control)"
